# Targets with a hit are over-represented here; the source holds about 7,900 in all. About 0.6% of all pairs of compound and target were hits. A number with no mark means an inactive call.
# How the values were obtained:
# Assay in all cases: log2 fold change, soluble protein after heating vs DMSO (PISA); higher = thermal stabilisation; K562 cells, 10 uM, 30 min; active = over 0.2 and 3.5 SD of the protein, either way, in both replicates (recomputed)
# [1] = compound: COC1=CC=C(C=C1)CN2C=CC3=C2C=C(C=C3)C(=O)NO
# In short: (§1)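 K562 cells at 2×10^6 cells/mL were exposed to 10 μM compound for 30 min, then aliquots were heated for 3 min across 48°C-58°C, pooled, and extracted in PBS containing 0.5% NP-40 at 4°C. The supernatant after 21,000xg for 90 min was taken as soluble protein and measured by TMTpro 16plex LC-MS/MS with channel sums equalised. Thermal stability is reported relative to control samples, with values from duplicates. Fold changes are given on a log2 scale.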
# filanesib = compound: CON(C)C(=O)N1N=C(c2cc(F)ccc2F)S[C@@]1(CCCN)c1ccccc1 [filanesib]
# In short: as §1
# zotarolimus = compound: CO[C@H]1C[C@@H]2CC[C@@H](C)[C@@](O)(O2)C(=O)C(=O)N2CCCC[C@H]2C(=O)O[C@H]([C@H](C)C[C@@H]2CC[C@H](n3cnnn3)[C@H](OC)C2)CC(=O)[C@H](C)/C=C(\C)[C@@H](O)[C@@H](OC)C(=O)[C@H](C)C[C@H](C)/C=C/C=C/C=C/1C [zotarolimus]
# In short: as §1
# idasanutlin = compound: COc1cc(C(=O)O)ccc1NC(=O)[C@@H]1N[C@@H](CC(C)(C)C)[C@](C#N)(c2ccc(Cl)cc2F)[C@H]1c1cccc(Cl)c1F [idasanutlin]
# In short: as §1
# alisertib = compound: COc1cc(Nc2ncc3c(n2)-c2ccc(Cl)cc2C(c2c(F)cccc2OC)=NC3)ccc1C(=O)O [alisertib]
# In short: as §1
# [2] = compound: COc1cc2nc(-c3cc(F)ccc3O)nc(N[C@@H]3CNC[C@H]3C(C)(C)O)c2cc1OC
# In short: as §1
# gefitinib = compound: COc1cc2ncnc(Nc3ccc(F)c(Cl)c3)c2cc1OCCCN1CCOCC1 [gefitinib]
# In short: as §1
# [3] = compound: COc1cccc2cc(-c3nc([C@H]4CC[C@H](C(=O)O)CC4)n4ncnc(N)c34)[nH]c12
# In short: as §1
# lapatinib = compound: CS(=O)(=O)CCNCc1ccc(-c2ccc3ncnc(Nc4ccc(OCc5cccc(F)c5)c(Cl)c4)c3c2)o1 [lapatinib]
# In short: as §1
# pictilisib = compound: CS(=O)(=O)N1CCN(Cc2cc3nc(-c4cccc5[nH]ncc45)nc(N4CCOCC4)c3s2)CC1 [pictilisib]
# In short: as §1
# [4] = compound: CS(=O)(=O)c1ccc(-c2cnc(N)c(C(=O)Nc3ccccc3)n2)cc1
# In short: as §1
# crizotinib = compound: C[C@@H](Oc1cc(-c2cnn(C3CCNCC3)c2)cnc1N)c1c(Cl)ccc(F)c1Cl [crizotinib]
# In short: as §1
# [5] = compound: C[C@@H]1COCCN1C2=NC(=NC(=C2)C3(CC3)S(=O)(=O)C)C4=C5C=CNC5=CC=C4
# In short: as §1
# [6] = compound: C[C@H](C1=CC=C(C=C1)C(=O)NC2=C3C=CNC3=NC=C2)N
# In short: as §1
# duvelisib = compound: C[C@H](Nc1ncnc2nc[nH]c12)c1cc2cccc(Cl)c2c(=O)n1-c1ccccc1 [duvelisib]
# In short: as §1
# gandotinib = compound: Cc1cc(Nc2cc(CN3CCOCC3)c3nc(C)c(Cc4ccc(Cl)cc4F)n3n2)n[nH]1 [gandotinib]
# In short: as §1
# [7] = compound: Cc1cc(SCc2sc(-c3ccc(C(F)(F)F)cc3)nc2C)ccc1OCC(=O)O
# In short: as §1
# doramapimod = compound: Cc1ccc(-n2nc(C(C)(C)C)cc2NC(=O)Nc2ccc(OCCN3CCOCC3)c3ccccc23)cc1 [doramapimod]
# In short: as §1
# ispinesib = compound: Cc1ccc(C(=O)N(CCCN)[C@@H](c2nc3cc(Cl)ccc3c(=O)n2Cc2ccccc2)C(C)C)cc1 [ispinesib]
# In short: as §1
# tozasertib = compound: Cc1cc(Nc2cc(N3CCN(C)CC3)nc(Sc3ccc(NC(=O)C4CC4)cc3)n2)n[nH]1 [tozasertib]
# In short: as §1
# Sequence of UniProt O75153 (O75153 whole entry, looked up): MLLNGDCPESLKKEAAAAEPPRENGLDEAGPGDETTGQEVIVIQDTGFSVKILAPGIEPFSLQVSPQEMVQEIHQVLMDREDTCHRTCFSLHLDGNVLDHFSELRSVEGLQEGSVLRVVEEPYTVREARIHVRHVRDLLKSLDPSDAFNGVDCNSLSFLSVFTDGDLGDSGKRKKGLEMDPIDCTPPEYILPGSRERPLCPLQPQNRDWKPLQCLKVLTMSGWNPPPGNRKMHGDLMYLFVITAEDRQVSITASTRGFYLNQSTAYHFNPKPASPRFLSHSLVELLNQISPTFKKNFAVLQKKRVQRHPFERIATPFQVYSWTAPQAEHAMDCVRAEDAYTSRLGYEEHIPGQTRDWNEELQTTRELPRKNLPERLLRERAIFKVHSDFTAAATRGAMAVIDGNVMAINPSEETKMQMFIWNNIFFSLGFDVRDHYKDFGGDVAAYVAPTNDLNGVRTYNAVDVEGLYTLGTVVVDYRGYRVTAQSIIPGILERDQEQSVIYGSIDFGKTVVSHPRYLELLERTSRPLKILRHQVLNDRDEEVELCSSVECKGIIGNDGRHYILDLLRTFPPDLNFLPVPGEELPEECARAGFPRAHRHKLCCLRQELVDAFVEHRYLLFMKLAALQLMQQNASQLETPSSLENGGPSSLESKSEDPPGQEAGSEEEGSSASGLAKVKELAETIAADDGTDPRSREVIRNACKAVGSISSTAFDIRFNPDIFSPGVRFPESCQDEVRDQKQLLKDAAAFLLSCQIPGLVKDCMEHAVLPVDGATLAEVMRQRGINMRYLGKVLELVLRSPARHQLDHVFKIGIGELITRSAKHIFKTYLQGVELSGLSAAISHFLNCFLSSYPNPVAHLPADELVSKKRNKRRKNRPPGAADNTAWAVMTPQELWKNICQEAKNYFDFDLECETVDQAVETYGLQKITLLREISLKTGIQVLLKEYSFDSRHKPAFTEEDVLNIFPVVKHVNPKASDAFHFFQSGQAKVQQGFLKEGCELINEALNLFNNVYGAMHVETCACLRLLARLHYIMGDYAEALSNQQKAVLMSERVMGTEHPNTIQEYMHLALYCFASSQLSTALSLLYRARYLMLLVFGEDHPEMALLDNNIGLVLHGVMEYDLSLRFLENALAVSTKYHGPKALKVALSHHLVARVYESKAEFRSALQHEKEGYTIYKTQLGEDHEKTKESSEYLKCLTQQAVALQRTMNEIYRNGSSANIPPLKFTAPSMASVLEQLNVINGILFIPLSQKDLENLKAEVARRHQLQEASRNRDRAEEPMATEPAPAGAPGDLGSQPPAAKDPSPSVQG
# Sequence of UniProt Q5JTJ3 (Q5JTJ3 whole entry, looked up): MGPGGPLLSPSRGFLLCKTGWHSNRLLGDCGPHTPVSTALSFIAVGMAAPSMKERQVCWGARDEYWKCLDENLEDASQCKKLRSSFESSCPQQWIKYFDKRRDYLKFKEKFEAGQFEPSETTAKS
# Sequence of UniProt O75503 (O75503 whole entry, looked up): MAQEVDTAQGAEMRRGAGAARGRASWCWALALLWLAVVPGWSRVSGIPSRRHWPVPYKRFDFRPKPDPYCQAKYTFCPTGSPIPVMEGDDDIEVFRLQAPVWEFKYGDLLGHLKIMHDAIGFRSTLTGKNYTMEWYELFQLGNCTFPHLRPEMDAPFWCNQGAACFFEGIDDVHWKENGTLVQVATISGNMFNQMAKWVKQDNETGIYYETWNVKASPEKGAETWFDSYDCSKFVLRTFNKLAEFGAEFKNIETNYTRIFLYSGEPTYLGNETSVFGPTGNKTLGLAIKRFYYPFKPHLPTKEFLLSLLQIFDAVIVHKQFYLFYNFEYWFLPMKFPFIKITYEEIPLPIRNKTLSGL
# Sequence of UniProt Q13111 (Q13111 whole entry, looked up): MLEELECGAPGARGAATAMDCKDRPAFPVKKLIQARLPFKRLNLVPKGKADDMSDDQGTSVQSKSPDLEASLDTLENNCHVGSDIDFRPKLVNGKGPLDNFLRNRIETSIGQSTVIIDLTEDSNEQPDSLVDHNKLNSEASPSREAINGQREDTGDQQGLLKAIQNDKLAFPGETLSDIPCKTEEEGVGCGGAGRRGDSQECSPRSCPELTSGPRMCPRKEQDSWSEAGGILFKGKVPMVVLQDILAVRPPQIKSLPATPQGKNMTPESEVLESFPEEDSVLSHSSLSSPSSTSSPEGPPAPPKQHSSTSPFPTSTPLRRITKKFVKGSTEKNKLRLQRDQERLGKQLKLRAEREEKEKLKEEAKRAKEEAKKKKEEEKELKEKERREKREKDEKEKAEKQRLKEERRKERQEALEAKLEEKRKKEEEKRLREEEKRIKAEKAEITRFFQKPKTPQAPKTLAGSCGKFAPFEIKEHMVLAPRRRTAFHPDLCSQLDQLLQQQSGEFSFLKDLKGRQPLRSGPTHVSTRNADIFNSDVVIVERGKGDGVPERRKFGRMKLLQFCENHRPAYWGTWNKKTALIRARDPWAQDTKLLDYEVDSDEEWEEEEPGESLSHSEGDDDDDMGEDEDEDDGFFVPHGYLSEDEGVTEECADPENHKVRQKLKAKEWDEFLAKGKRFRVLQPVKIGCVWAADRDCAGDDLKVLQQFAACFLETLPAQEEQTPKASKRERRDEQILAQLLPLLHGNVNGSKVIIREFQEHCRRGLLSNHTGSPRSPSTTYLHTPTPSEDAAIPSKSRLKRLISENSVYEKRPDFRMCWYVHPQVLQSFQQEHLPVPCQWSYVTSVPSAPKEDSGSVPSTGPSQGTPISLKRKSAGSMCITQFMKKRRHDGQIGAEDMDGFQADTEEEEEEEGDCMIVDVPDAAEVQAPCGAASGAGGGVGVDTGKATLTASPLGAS
# Sequence of UniProt P21127 (P21127 whole entry, looked up): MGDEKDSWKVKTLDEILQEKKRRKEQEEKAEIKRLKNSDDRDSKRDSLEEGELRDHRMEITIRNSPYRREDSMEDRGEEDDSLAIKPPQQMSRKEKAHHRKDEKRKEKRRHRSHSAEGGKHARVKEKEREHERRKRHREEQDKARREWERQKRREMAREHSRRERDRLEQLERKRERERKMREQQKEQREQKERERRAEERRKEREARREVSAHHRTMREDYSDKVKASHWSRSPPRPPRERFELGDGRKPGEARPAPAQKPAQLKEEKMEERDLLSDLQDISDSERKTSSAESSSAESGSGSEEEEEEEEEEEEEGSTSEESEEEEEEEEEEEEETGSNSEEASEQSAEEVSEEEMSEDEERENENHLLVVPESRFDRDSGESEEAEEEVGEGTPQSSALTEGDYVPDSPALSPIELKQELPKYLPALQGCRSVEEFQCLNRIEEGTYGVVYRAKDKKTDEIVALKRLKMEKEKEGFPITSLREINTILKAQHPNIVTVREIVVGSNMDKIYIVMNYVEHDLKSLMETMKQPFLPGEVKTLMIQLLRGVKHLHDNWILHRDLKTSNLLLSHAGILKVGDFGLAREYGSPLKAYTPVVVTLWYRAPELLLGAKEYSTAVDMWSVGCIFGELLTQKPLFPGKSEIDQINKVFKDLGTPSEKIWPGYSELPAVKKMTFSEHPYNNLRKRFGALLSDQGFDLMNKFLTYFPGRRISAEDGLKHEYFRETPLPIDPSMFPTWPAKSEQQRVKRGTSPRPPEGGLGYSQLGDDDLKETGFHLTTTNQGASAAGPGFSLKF
# Sequence of UniProt Q8IWX8 (Q8IWX8 whole entry, looked up): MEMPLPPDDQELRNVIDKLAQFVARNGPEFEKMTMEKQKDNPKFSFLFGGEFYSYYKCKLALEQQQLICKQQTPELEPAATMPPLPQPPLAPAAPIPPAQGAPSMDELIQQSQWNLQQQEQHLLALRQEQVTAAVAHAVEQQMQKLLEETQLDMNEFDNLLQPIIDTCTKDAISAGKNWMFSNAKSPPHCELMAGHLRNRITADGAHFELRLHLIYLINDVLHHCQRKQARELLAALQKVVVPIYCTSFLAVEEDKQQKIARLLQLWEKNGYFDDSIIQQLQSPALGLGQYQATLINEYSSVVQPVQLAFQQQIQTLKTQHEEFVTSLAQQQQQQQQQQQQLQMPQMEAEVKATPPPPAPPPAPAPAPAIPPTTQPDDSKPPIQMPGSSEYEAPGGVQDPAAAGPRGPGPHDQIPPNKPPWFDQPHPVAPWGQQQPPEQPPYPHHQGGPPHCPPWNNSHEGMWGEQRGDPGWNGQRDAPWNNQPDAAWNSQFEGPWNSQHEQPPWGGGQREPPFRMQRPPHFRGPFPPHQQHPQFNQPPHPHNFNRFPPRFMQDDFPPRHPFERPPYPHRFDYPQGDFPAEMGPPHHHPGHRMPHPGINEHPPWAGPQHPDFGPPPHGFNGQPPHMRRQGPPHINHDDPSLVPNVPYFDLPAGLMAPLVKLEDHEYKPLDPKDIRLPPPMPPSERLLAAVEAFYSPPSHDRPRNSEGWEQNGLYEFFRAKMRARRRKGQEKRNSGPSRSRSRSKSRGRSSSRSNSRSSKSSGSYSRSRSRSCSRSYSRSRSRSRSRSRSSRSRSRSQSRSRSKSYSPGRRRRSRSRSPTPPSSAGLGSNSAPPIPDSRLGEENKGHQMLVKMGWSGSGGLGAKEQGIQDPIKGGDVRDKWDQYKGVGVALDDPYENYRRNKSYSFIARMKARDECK
# Sequence of UniProt Q9P0B6 (Q9P0B6 whole entry, looked up): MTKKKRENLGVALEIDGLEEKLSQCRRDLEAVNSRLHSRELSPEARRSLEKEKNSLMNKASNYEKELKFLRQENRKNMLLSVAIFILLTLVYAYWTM
# Sequence of UniProt Q99807 (Q99807 whole entry, looked up): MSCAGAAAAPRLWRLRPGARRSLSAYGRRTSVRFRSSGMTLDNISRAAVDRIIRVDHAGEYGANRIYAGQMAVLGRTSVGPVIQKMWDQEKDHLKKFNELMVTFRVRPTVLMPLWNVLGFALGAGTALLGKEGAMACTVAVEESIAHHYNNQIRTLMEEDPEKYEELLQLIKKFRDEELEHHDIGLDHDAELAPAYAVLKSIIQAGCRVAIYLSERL
Target,log2 fold change [1],log2 fold change (filanesib),log2 fold change (zotarolimus),log2 fold change (idasanutlin),log2 fold change (alisertib),log2 fold change [2],log2 fold change (gefitinib),log2 fold change [3],log2 fold change (lapatinib),log2 fold change (pictilisib),log2 fold change [4],log2 fold change (crizotinib),log2 fold change [5],log2 fold change [6],log2 fold change (duvelisib),log2 fold change (gandotinib),log2 fold change [7],log2 fold change (doramapimod),log2 fold change (ispinesib),log2 fold change (tozasertib)
CHAF1A (UniProt Q13111),-0.149,0.143,-0.145,0.05,0,0.007,0.169,0.004,0.169,0.031,-0.015,0.058,-0.058,0.15,0.051,-0.035,-0.04,0.025,-0.098,–
CHERP (UniProt Q8IWX8),0.04,0.266,0.051,0.063,0.002,-0.227,-0.02,0.002,-0.023,0.038,-0.087,-0.108,0.109,0.009,-0.025,-0.047,0.138,0.01,-0.004,0.08
CLASP2 isoform 3 (UniProt O75122),0.021,0.068,0.033,-0.024,-0.021,0.055,-0.002,0.003,-0.009,–,-0.035,-0.201,0.044,-0.029,0.047,-0.314 (active),0.074,-0.007,-0.054,-0.06
COA6 isoform 2 (UniProt Q5JTJ3),0.02,-0.029,0.019,-0.052,0.002,-0.042,-0.003,0.022,-0.017,-0.006,0.026,-0.001,-0.07,-0.155,0.068,0.082,0.159,0,0.035,0.109
COQ7 (UniProt Q99807),0.001,-0.098,-0.081,0.026,0.115,0.011,0.055,0.031,0.042,0.074,0.113,-0.163,0.062,0.007,0.067,-0.359 (active),0.019,0.009,-0.181,-0.05
CDK11B (UniProt P21127),-0.253,-0.009,-0.046,-0.094,0.011,0.151,0.095,0.097,-0.069,-0.057,0.025,1.24 (active),0.052,0.166,0.099,0.105,0.007,0,0.022,0.018
CDK5 (UniProt Q00535),0.004,0.024,-0.003,-0.099,-0.046,0.054,0.002,0,-0.033,-0.011,0.019,-0.076,0.037,-0.022,0.001,-0.003,0.008,0.088,-0.033,-0.055
CLN5 (UniProt O75503),0.021,-0.385,0.075,0.049,0.265,-0.65,-0.341,0.27,-0.028,–,0.136,-0.733,0.06,0.046,0.093,-0.077,0.073,0.044,–,-0.115
CLUH (UniProt O75153),-0.026,0.07,0.028,-0.074,-0.072,-0.022,-0.001,-0.152,0.006,–,-0.001,-0.094,0.348 (active),0.094,0.698 (active),-0.037,0.01,0.02,0.043,-0.024
CLPP (UniProt Q16740),-0.03,-0.017,0,-0.038,-0.091,0.011,0.01,0.021,-0.034,–,0.05,0.348 (active),0.058,-0.025,0.006,0.008,0.017,0.003,0.105,-0.02
CCDC167 (UniProt Q9P0B6),-0.054,-0.024,-0.027,–,-0.068,-0.148,-0.021,-0.105,0.016,0.047,-0.08,0.025,0.071,0.135,0.263,0.181,-0.214,0.034,-0.344 (active),-0.121
